An excerpt weighted towards active compounds, which were near 10% of everything screened.
KB-V1 cytotox = qHTS assay for MDR1-selective chemotherapeutics: Primary screen using the drug-selected MDR subline cells KB-V1; KB-V1 MDR cells viability, CellTiter-Glo, 72 h; Potency, µM (doses to about 46.1 µM), hits mostly cytotoxic; hit rate 3.4% among 400,000; further: on the % scale 0 is the no-effect control and ±100 the full control effect; nearly all actives have a fitted effect of over 60% in size
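Readout: CellTiter-Glo luminescence, 10 min after addition. Cells: KB-V1 MDR subline, 72 h at 37 degrees C with compound. Analysis: corrected, normalized data fitted to concentration-effect curves.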
RORgamma inh = qHTS for inhibitors of ROR gamma transcriptional activity; Nuclear receptor ROR-gamma (Mus musculus), P51450; Drosophila S2 Gal4-RORgamma UAS-luciferase reporter, 20 h; Potency, µM (titrated, usually from 53.6 µM), inactives show at the top dose activity change, negative = inhibition, most hits filed as inhibitors; hit rate 5.4% among 310,000; AID 2551, 2010; further: on the % scale 0 is the no-effect control and ±100 the full control effect; nearly all actives have a fitted effect of over 60% in size
Target sequence (P51450 whole entry, looked up, the tested form may be a part): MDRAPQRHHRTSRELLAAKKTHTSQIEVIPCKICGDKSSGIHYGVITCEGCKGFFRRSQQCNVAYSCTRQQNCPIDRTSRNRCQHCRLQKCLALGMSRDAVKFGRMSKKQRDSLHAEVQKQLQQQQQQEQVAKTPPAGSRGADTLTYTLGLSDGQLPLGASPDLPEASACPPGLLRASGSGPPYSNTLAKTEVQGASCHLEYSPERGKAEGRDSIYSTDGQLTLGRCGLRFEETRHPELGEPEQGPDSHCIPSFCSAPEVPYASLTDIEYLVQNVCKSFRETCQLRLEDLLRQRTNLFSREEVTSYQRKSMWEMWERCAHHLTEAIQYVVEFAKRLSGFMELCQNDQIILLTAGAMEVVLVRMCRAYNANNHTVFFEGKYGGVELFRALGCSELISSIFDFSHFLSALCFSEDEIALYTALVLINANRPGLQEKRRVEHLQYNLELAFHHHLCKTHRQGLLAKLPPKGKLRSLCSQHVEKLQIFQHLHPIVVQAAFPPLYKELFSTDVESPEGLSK
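Using a luciferase readout, inhibitors were identified by reduced reporter activity in Drosophila cells coexpressing a copper-inducible Gal4–ROR gamma fusion and UAS-driven Photinus luciferase, incubated 20 hr after 700 uM copper sulfate.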
KB-3-1 tox = qHTS assay for MDR1-selective chemotherapeutics: Primary screen using the parental adenocarcinoma cell KB-3-1; KB-3-1 viability, CellTiter-Glo ATP luminescence, 72 h; Potency, µM (doses to about 46.1 µM), hits mostly cytotoxic; hit rate 1.4% among 400,000; further: on the % scale 0 is the no-effect control and ±100 the full control effect; nearly all actives have a fitted effect of over 60% in size
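Cytotoxicity in the drug-sensitive parental line KB-3-1 was scored as loss of CellTiter-Glo luminescence following 72 h incubation with compound. Values come from curve fitting of normalized concentration-response data.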
VP16 counter = VP16 counterscreen qHTS for inhibitors of ROR gamma transcriptional activity. Drosophila S2 Gal4-VP16 UAS-luciferase, luminescence, 20 h. Potency, µM (top dose mostly 53.6 µM), inactives show top-dose activity, negative = inhibition, most hits filed as inhibitors. hit rate 3.5% among 310,000. AID 2546, 2010;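 further: Gal4-VP16 expression switched on by copper sulfate through the metallothionein promoter; on the % scale 0 is the no-effect control and ±100 the full control effect; nearly all actives have a fitted effect of over 50% in size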
SW480 rereplic = A quantitative high throughput screen for small molecules that induce DNA re-replication in SW480 colon adenocarcinoma cells | SW480 DNA re-replication, Hoechst DNA content imaging, 48 h | Potency, µM (titrated, usually from 46.1 µM), for inactives: at the top dose re-replication activation, actives largely listed as activators | hit rate 1.8% among 340,000; further: % of control where 0% means no effect; nearly all actives have a fitted effect of over 55% in size
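Compounds, transferred as 23 nL by pin tool, were incubated with cells for 48 hr; DNA content per nucleus was then quantified by Hoechst staining and fluorescence plate imaging.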
MCF10A rereplic = A quantitative high throughput screen for small molecules that induce DNA re-replication in MCF 10a normal breast cells | Potency, µM (doses to about 46.1 µM), inactives show top-dose activity, positive = re-replication, most hits filed as activators | MCF 10A DNA re-replication, Hoechst nuclear intensity, 48 h | AID 624296, 2012 | hit rate 2.9% among 350,000; further: % of control where 0% means no effect; nearly all actives have a fitted effect of over 50% in size
An asterisk follows results filed as active; [ ] = another dose, or the depositor's remark. The call rests on the fitted dose curve; in most records, active means well fitted curve in the direction sought with a large enough effect; inconclusive means small, poorly fitted or top-dose-only effect, or another doubt; inactive means no such curve, though single readings can be large; an effect the other way counts as inactive or inconclusive. Potency means the concentration at half of the fitted maximal effect.

O=C1/C(=C/c2ccccc2Cl)SC(=S)N1CCCC(=O)N(CCO)c1ccccc1 was read as KB-V1 cytotox inconclusive, RORgamma inh 2.2µM*, KB-3-1 tox inconclusive, VP16 counter inconclusive, SW480 rereplic inconclusive and MCF10A rereplic inconclusive.
`O=C(N/N=C/c1ccc(Cl)c([N+](=O)[O-])c1)c1cc(-c2ccccc2)nc2ccccc12` gave KB-V1 cytotox inactive, RORgamma inh inconclusive, KB-3-1 tox inactive, VP16 counter -9%, SW480 rereplic -10% and MCF10A rereplic 12µM*.
Screening COc1c(C=O)c2c(c(OC)c1OC)-c1ccc(OC)c(=O)cc1C(NC(C)=O)CC2 (stereo not given) returned KB-V1 cytotox inconclusive, KB-3-1 tox 0.0092µM*, SW480 rereplic 0.1µM* and MCF10A rereplic inconclusive.
Cn1c(=O)c2cc(NC(=O)CCc3ccc4c(c3)OCO4)ccc2n1Cc1ccc(F)cc1 was read as KB-V1 cytotox inactive and KB-3-1 tox inconclusive.
For Cc1n[nH]c(C)c1S(=O)(=O)N1CCCC(C(=O)NCc2ccc(F)cc2)C1 (stereo not given) the results were KB-V1 cytotox inactive, RORgamma inh 8%, KB-3-1 tox inactive, VP16 counter inconclusive, SW480 rereplic -59% and MCF10A rereplic 0.73µM*.
`O=C(NCCC1=CCCCC1)C(=O)NCC(c1ccco1)N1CCN(c2ccccc2F)CC1` (stereo not given) gave KB-V1 cytotox 4.1µM*, RORgamma inh 8%, KB-3-1 tox inactive, VP16 counter inconclusive, SW480 rereplic -46% and MCF10A rereplic 0%.
`Fc1ccccc1NC(=S)Nc1cccc2cnccc12` gave KB-V1 cytotox 23µM*, RORgamma inh 0%, KB-3-1 tox inconclusive, VP16 counter -4%, SW480 rereplic -4% and MCF10A rereplic 8%.
COc1cccc(CNC(=O)Cn2c(=O)cc(C(F)(F)F)c3c(C)nn(C)c32)c1OC was read as KB-V1 cytotox inactive and KB-3-1 tox inactive.
Cc1cc(NC(=O)c2cc(-c3cccs3)nc3ccccc23)no1 was read as KB-V1 cytotox inconclusive, RORgamma inh -32%, KB-3-1 tox 21µM*, VP16 counter -10%, SW480 rereplic 134% and MCF10A rereplic inconclusive.
Screening CCCC(=O)NC(=S)Nc1ccc(N2CCOCC2)c(Cl)c1 returned KB-V1 cytotox inactive, RORgamma inh 13µM*, KB-3-1 tox inactive, VP16 counter inconclusive, SW480 rereplic -7% and MCF10A rereplic 2%.
For Cc1ccc(N(C)C(CNS(=O)(=O)c2ccccc2)c2ccccc2)cc1 (stereo not given) the results were KB-V1 cytotox inactive and KB-3-1 tox inactive.
`CCOc1ccccc1C(=O)Nc1ccccc1-c1ccccc1` gave KB-V1 cytotox 15µM*, RORgamma inh 21%, KB-3-1 tox inconclusive, VP16 counter -4%, SW480 rereplic 14% and MCF10A rereplic 21µM*.
COc1ccccc1CNC(=O)CN1C(=O)CSc2ccc(S(=O)(=O)N(C)C)cc21 was read as KB-V1 cytotox inactive and KB-3-1 tox inactive.
For COc1ccc2nc(SCc3ccccc3C)nc(C)c2c1 the results were KB-V1 cytotox 15µM*, RORgamma inh inconclusive, KB-3-1 tox inactive, VP16 counter 3%, SW480 rereplic 11% and MCF10A rereplic 0%.
CC1CCN(CCNC(=O)c2ccc3c(=O)n(Cc4ccc(Cl)cc4)c(=S)[nH]c3c2)CC1 was read as KB-V1 cytotox inconclusive, RORgamma inh 11µM*, KB-3-1 tox inactive, VP16 counter inconclusive, SW480 rereplic -1% and MCF10A rereplic 2%.
Screening COc1ccc(CCNS(=O)(=O)c2cccc(S(=O)(=O)N3CCCC3)c2)cc1OC returned KB-V1 cytotox 18µM*, RORgamma inh 18%[10 µM], KB-3-1 tox inactive, VP16 counter 0%, SW480 rereplic -7% and MCF10A rereplic 3%.
`COC(=O)[C@@]1(Cc2ccc(OC)cc2)[C@H]2c3cc(C(=O)N(C)C)n(CCF)c3C[C@H]2CN1C(=O)c1ccccc1` gave RORgamma inh -15% and VP16 counter 10%.
Screening CCCCCCCCN1C(=O)[C@H](CC(=O)N2CCSCC2)C[C@@]2(C(=O)OC)CCCCC=C12 returned KB-V1 cytotox inconclusive and KB-3-1 tox inactive.
`CCOc1ccc(C(=O)OCc2cc(=O)n3nc(C4CCCCC4)sc3n2)cc1` gave KB-V1 cytotox inactive and KB-3-1 tox inactive.
`Cc1ccc(Cl)cc1N1CCN(C(=O)Cn2cnc3sc(C)c(S(=O)(=O)N4CCC(C)CC4)c3c2=O)CC1` gave KB-V1 cytotox inactive and KB-3-1 tox inconclusive.
`COCCNC(=O)c1cc2oc3ccccc3c2n1C` gave KB-V1 cytotox 23µM*, RORgamma inh 12%, KB-3-1 tox inactive, VP16 counter 1%, SW480 rereplic -4% and MCF10A rereplic 8%.
For COC(=O)NC(CC(C)=O)c1cccc(C(F)(F)F)c1 (stereo not given) the results were RORgamma inh -1%[10 µM] and VP16 counter 2%[10 µM].
Screening CC(C)(C)N(Cc1ccccc1)C(=O)c1ccc(Br)o1 returned KB-V1 cytotox inactive, RORgamma inh inconclusive, KB-3-1 tox inactive, VP16 counter -14%, SW480 rereplic 4% and MCF10A rereplic inconclusive.
CCCCCCCCCCCCCCCCC(C(=O)O)C(O)(CC(=O)O)C(=O)O (stereo not given) was read as RORgamma inh -13%, VP16 counter -10%, SW480 rereplic 0% and MCF10A rereplic 30µM*.
For CCOc1ccc2[nH]c(=O)c(CN(Cc3ccc(F)cc3)C(=O)c3ccco3)cc2c1 the results were KB-V1 cytotox 15µM*, RORgamma inh inconclusive, KB-3-1 tox 16µM*, VP16 counter -28%, SW480 rereplic inconclusive and MCF10A rereplic inconclusive.
For C[C@@H]1CN([C@H](C)CO)C(=O)CCCn2nncc2CO[C@H]1CN(C)CC1CC1 the results were KB-V1 cytotox inactive and KB-3-1 tox inactive.
Screening CC(Oc1ccc(F)cc1)C(=O)Nc1ccc2ccccc2c1 (stereo not given) returned KB-V1 cytotox inconclusive, RORgamma inh 25%, KB-3-1 tox inactive, VP16 counter 14%, SW480 rereplic 10% and MCF10A rereplic inconclusive.
